From PubChem BioAssay (NCATS) come the findings set out here.

Experiment [1] can be described thus: Drug repurposing screens with cells derived from glioblastoma tumor samples (AID 1345199). Also: nearly all actives have a fitted effect of over 40% in size. Also: potency is read from the fitted curve at half-maximal effect. As to activity, negative = cell killing: % is scaled to controls: 0 for no effect and ±100 for the full control effect. As to conditions: GBM patient neurospheres viability, ATP luminescence, 48 h. The essentials:
(§1)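 Primary testing used CD133+ neurospheres from four GBM patients, seven concentrations, 48 h exposure and ATP-based viability; confirmation added three slower-growing patient lines.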

The subject of experiment [2] is astro (control astrocytes). The experiment is described as above. As to conditions: viability, ATP luminescence, 48 h; series mostly up to 45.9 µM. The essentials:
as §1

The target in experiment [3] is Nuclear receptor subfamily 1 group I member 2 (Rattus norvegicus) (UniProt Q9R1A7). The experiment is described as follows: qHTS assay for small molecule activators of the rat pregnane X receptor (rPXR) signaling pathway (AID 651751; call rule not given here; also: 0% is about no effect). As to conditions: rPXR reporter cells, luciferase (One-Glo), 24 h. A general note: qHTS replaces the single test concentration by a dilution series.

Experiment [4] can be described thus: qHTS assay for small molecule activators of the human pregnane X receptor (PXR) signaling pathway (AID 720659; call rule not given here; also: 0% is about no effect). Particulars: DPX-2 HepG2 CYP3A4-luciferase, 24 h; series mostly up to 92.3 µM.
Setting [5] is: at 45.9 µM (top of the series), tumour line B.
The mark [6] stands for this setting: at 45.9 µM (top of the series), tumour line D.
The mark [7] stands for this setting: at 46 µM (top of the series), tumour line A.
[8] abbreviates: at 46.1 µM (top of the series), tumour line C.

Several values for one entry are separate records, joined by “and”; a condition that tells them apart may be missing. Identical values can stand only once. A number with no mark means an inactive call. Inconclusive results are not listed. Activity calls are given as the source filed them. Unless noted, calls follow the shape of the dose curve; as a rule, active = well fitted inhibition curve with a large enough effect; inconclusive = small, poorly fitted or top-dose-only effect; inactive = flat fitted curve, though single readings scatter. Where a SMILES comes first, the peptide text is derived from it. Bridges are numbered along the chain shown (N, C = ends). [ ]: non-standard residue; d: D form. Orn = NCCC[C@H](N)C(=O)O; Mpa = O=C(O)CCS

Nuclear receptor subfamily 1 group I member 2 (Rattus norvegicus), sequence (Q9R1A7 whole entry, looked up): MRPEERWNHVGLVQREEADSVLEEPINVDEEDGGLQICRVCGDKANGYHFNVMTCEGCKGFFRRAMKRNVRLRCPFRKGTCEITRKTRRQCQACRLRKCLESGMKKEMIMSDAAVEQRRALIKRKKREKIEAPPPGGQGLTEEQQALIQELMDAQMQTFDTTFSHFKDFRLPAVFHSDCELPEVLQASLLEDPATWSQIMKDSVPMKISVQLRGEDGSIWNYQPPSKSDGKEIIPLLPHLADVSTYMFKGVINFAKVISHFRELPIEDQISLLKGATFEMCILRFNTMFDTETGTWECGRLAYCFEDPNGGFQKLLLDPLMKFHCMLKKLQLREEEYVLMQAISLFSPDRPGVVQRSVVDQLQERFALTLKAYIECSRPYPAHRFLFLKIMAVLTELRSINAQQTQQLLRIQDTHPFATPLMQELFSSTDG

Regarding `O=c1[nH]cnc2[nH]cc(CN3CCCCC3)c12`, the activity, negative = cell killing was -5.2% in experiment [1] (setting [5]), -0.491% in experiment [1] (setting [6]), 2.77% in experiment [1] (setting [7]) and -8.31% in experiment [1] (setting [8]). Further, the Potency result in experiment [2] is “inactive”.
Consider `O=C(O)CC(O)(CC(=O)O)C(=O)O`, for which the activity, negative = cell killing in experiment [1] (setting [5]) is -4.79%; in experiment [1] (setting [6]), -16.4%; in experiment [1] (setting [7]) it was -28.2%; in experiment [1] (setting [8]) it was 8.12%. Also, the Potency result in experiment [2] was “inactive”. Further, the max response in experiment [3] was -3.16% and 0.294% and 0.384%. Further, the compound was called inactive in experiment [4].
For `C=Cc1ccccc1`, the activity, negative = cell killing in experiment [1] (setting [5]) was -11.1%; in experiment [1] (setting [6]) it was 3.17%; in experiment [1] (setting [7]) it was -1.65%; in experiment [1] (setting [8]) it was 3.42%. The Potency entry in experiment [2] was “inactive”. Further, in experiment [3], the max response was 2.91% and 3.44%. In experiment [4], the compound was classed as inactive.
Consider `CNC[C@@H]1CC[C@@H](N)[C@@H](O[C@H]2[C@H](O)[C@@H](O[C@H]3OC[C@](C)(O)[C@H](NC)[C@H]3O)[C@H](N)C[C@@H]2N)O1`, for which the activity, negative = cell killing in experiment [1] (setting [5]) is -14.4%; in experiment [1] (setting [6]), -20.8%; in experiment [1] (setting [8]), 16.1%. Also, the Potency entry in experiment [2] is “inactive”.
For the compound `CCN(CC)c1ccc(N=Nc2ccc(S(=O)(=O)N(C)C)cc2)c(S(=O)(=O)NCC[n+]2ccccc2)c1`, the activity, negative = cell killing in experiment [1] (setting [5]) is -13%; in experiment [1] (setting [6]), -3.67%; in experiment [1] (setting [8]) it was -10.2%. For the same compound, the Potency in experiment [1] (tumour line A) was 35.5 µM (active). The Potency entry in experiment [2] is “inactive”.
Take `CCN(CC)CCOC(=O)c1ccc(N)cc1Cl`: the activity, negative = cell killing in experiment [1] (setting [5]) was -9.89%; in experiment [1] (setting [6]), -17.2%; in experiment [1] (setting [7]) it was -27.9%; in experiment [1] (setting [8]), -6%. In experiment [2], the Potency entry is “inactive”.
Consider `CCCCCCCCCCCCCCCC(=O)OC[C@@H](COP(=O)([O-])OCC[N+](C)(C)C)OC(=O)CCCCCCCCCCCCCCC`, for which the figures for the activity, negative = cell killing in experiment [1] (setting [5]), in experiment [1] (setting [6]) and in experiment [1] (setting [8]) were -16.6%, 2.92% and 0.955%, respectively. Moreover, the Potency entry in experiment [2] was “inactive”.
With `CC(C)(C)NC(=O)[C@H]1CC[C@H]2[C@@H]3CC=C4C=C(C(=O)O)CC[C@]4(C)[C@H]3CC[C@]12C`, the activity, negative = cell killing in experiment [1] (setting [5]) is -3.87%; in experiment [1] (setting [6]), 0.505%; in experiment [1] (setting [8]) it was -11%. Further, in experiment [2], the Potency result is “inactive”.
Take `CCCC(=O)N1CCCN(c2nc(N)c3cc(OC)c(OC)cc3n2)CC1`: the activity, negative = cell killing in experiment [1] (setting [5]) was -1.44%; in experiment [1] (setting [6]), -2.77%; in experiment [1] (setting [8]) it was 14.2%. In experiment [1] (tumour line A), the Potency was 17.8 µM (active). Moreover, the Potency entry in experiment [2] is “inactive”.
As to `CO/N=C(\C(=O)N[C@@H]1C(=O)N2C(C(=O)OCOC(=O)C(C)(C)C)=C(/C=C\c3scnc3C)CS[C@H]12)c1csc(N)n1`, the activity, negative = cell killing is -2.3% in experiment [1] (setting [5]), -0.209% in experiment [1] (setting [6]), -23.3% in experiment [1] (setting [7]) and -3.78% in experiment [1] (setting [8]). Also, the Potency result in experiment [2] was “inactive”.
For `NCCCC(=O)O`, in that order: -13.9%, -9.35%, 3.28%, -16.7% and “inactive”.
`C[C@@H]1C[C@H]2C3C[C@H](F)C4=CC(=O)C=CC4(C)[C@@]3(F)[C@@H](O)CC2(C)[C@@]1(O)C(=O)COC(=O)C(C)(C)C` (stereo partly specified): the activity, negative = cell killing in experiment [1] (setting [5]) was -6.93%; in experiment [1] (setting [6]), -10.7%; in experiment [1] (setting [8]), 2.01%. Also, the Potency in experiment [1] (tumour line A) is 12.6 µM (active). In addition, in experiment [2], the Potency result was “inactive”.
As to `O=C(OCCO)c1ccccc1O`, the activity, negative = cell killing in experiment [1] (setting [5]) is -4.1%; in experiment [1] (setting [6]) it was 8.11%; in experiment [1] (setting [7]) it was -21.4%; in experiment [1] (setting [8]) it was -4.97%. For the same compound, the Potency entry in experiment [2] is “inactive”.
For `CC1(C)S[C@@H]2[C@H](NC(=O)C(C(=O)Oc3ccc4c(c3)CCC4)c3ccccc3)C(=O)N2[C@H]1C(=O)O` (stereo partly specified) the same measures were -10.7%, -5.29%, -6.42%, 7.9% and “inactive”.
`CC(=O)O[C@H]1CC[C@@]2(C)C(=CC[C@H]3[C@@H]4CC[C@H](C(C)=O)[C@@]4(C)CC[C@@H]32)C1`: the activity, negative = cell killing in experiment [1] (setting [5]) was -9.15%; in experiment [1] (setting [6]), -28.1%; in experiment [1] (setting [8]), -12%. Moreover, the Potency entry in experiment [2] was “inactive”.
Turning to `CCOC(=O)[C@H](CCc1ccccc1)N[C@H]1CCCN2CCC[C@@H](C(=O)O)N2C1=O`, the activity, negative = cell killing in experiment [1] (setting [5]) was -17.5%; in experiment [1] (setting [6]) it was -14.2%; in experiment [1] (setting [8]), 4.99%. In addition, the Potency entry in experiment [2] was “inactive”.
For `CCOc1ccc(C[C@H]2NC(=O)CCSSC[C@@H](C(=O)N3CCC[C@H]3C(=O)N[C@@H](CCCN)C(=O)NCC(N)=O)NC(=O)[C@H](CC(N)=O)NC(=O)[C@H]([C@@H](C)O)NC(=O)[C@H]([C@@H](C)CC)NC2=O)cc1` ([Mpa][dY](Et)ITNCP[Orn]G-NH2; disulfide 1-6), in that order: -9.93%, -4.59%, 3.43% and “inactive”.
With `COc1ccc(CCNCC(O)COc2cccc(C)c2)cc1OC` (stereo unspecified), the activity, negative = cell killing in experiment [1] (setting [5]) is -28.4%; in experiment [1] (setting [8]), -25.3%. Moreover, in experiment [1] (tumour line A), the Potency was 11.2 µM (active). Besides, in experiment [2], the Potency entry was “inactive”.
Regarding `CC1(C)S[C@@H]2[C@H](NC(=O)[C@H](N)c3ccccc3)C(=O)N2[C@H]1C(=O)OCOC(=O)[C@@H]1N2C(=O)C[C@H]2S(=O)(=O)C1(C)C`, the results for the activity, negative = cell killing in experiment [1] (setting [5]), in experiment [1] (setting [6]) and in experiment [1] (setting [8]) were -6.39%, -14.9% and -15.8%, respectively. The Potency entry in experiment [2] was “inactive”.
